From PubChem
Only a selection was taken, and hits are over-represented in it overall.
Dicer inh: inhibitors of Dicer pre-microRNA processing, primary screen, biochemical, cat-ELCCA, chemiluminescence. AID 1347074, 2019. Endoribonuclease Dicer (Homo sapiens), Q9UPY3. 47,000 tested, 6% active. cat-ELCCA pre-miR-21 Dicer processing; stronger effect = higher value. z-score at 25 µM; in the data active = z-score above about 3, passing the limit was not always enough;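 note: higher signal means more uncleaved substrate so more Dicer inhibition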
Hits are given with their value; . = inactive.

SMILES	Dicer inh
O=C1C(=O)N(c2nccs2)C(c2ccccc2Cl)/C1=C(/O)c1ccc(F)cc1 (configuration not stated)	.
COc1cc(N=Cc2cccs2)c(OC)cc1Cl	.
COc1ccc(CSC2=NCN(C3CC(C)CC(C)(C)C3)CN2)cc1 (configuration not stated)	.
O=C(O)c1c[nH]c2c(-c3ccccc3)c(C(F)(F)F)sc2c1=O	4.8
CCOc1nc(-c2ccccc2)ccc1-c1noc(CC)n1	.
Cc1nnc(N2C(=O)C(O)=C(C(=O)c3ccco3)C2c2ccccc2)s1 (configuration not stated)	.
CNC(=O)c1cccc2cccc(Sc3ccccc3COC(=O)c3ccc(C)cc3)c12	.
O=C1/C(=C\c2cccnc2)SC(=S)N1Cc1ccncc1	.
Cc1ccc(C)n1-c1ccc(SCC(=O)O)cc1	.
CC(C)c1ccc(N2C(=O)C3C4C=CC(CC4)C3C2=O)cc1 (configuration not stated)	3.55
O=C(O)Cc1nc2ccc(Cl)cc2[nH]1	.
CCCC(=O)N(c1ccc2oc(=O)sc2c1)S(=O)(=O)c1ccc(OC)c(OC)c1	4.2
O=C(Nc1ccc2c(c1)COCO2)c1cc2ccccc2oc1=O	.
Cc1csc2c(=O)n(CCO)c(=O)[nH]c12	4.6
CCCc1[nH]nc2c1C(c1cccc(OC)c1OC)C(C#N)=C(N)O2 (configuration not stated)	.
CCOc1cc(C2C(C(=O)OC)=C(C)NC3=C2C(=O)c2ccccc23)cc(Br)c1OC (configuration not stated)	.
COc1cccc(CN2CCN(Cc3ccc4c(c3)OCO4)CC2)c1OC	3.5
CC(=O)C1=C(C)Nc2ccccc2S1	.
Nc1nnc(SCC(=O)N2CCc3ccccc3C2)s1	.
Oc1ccccc1-c1n[nH]c(/C=C/c2ccccc2)n1	.
CCOc1ccc(N2C(=O)C3ON(c4ccccc4)C(c4ccccc4O)C3C2=O)cc1 (configuration not stated)	.
N/C(=N\OC(=O)Nc1csnc1-c1c(Cl)cccc1Cl)c1c(Cl)cccc1Cl	.
CC(=O)Nc1ccc(S(=O)(=O)Oc2ccccc2N2CCCCC2)cc1	.
CC1CCc2c(sc3ncn(CC(=O)N/N=C/c4ccco4)c(=O)c23)C1 (configuration not stated)	.
c1ccc(-c2nn3c4cc(N5CCOCC5)ccc4nc3c3ccccc23)cc1	6.1
SMILES	Dicer inh
O=C(Nc1cccc(F)c1)c1cccc([N+](=O)[O-])c1	.
N#Cc1c(NC(=O)CSc2nnnn2-c2ccccc2)sc2c1CCCC2	.
Nc1c2cnc(N3CCCC3)nc2nc(=O)n1-c1ccc(Cl)cc1	.
COc1cc(/C=N/N=C/c2ccccc2O)cc(OC)c1OC	7.4
CCn1cc(C(=O)NNC(=O)C(Cl)(Cl)Cl)c(=O)c2cc(C(F)(F)F)ccc21	.
Cc1ccsc1C1CC(=O)NC(SCC(=O)Nc2ccc(Br)cc2)=C1C#N (configuration not stated)	.
Fc1ccccc1-c1nn2c(Cc3ccccc3)nnc2s1	.
O=C(O)CSc1nc2ccccc2s1	.
Nc1cccc(C(=O)CC2(O)C(=O)Nc3ccc(Cl)cc32)c1 (configuration not stated)	12
COc1ccc(-c2nc(=S)c3c(n2CCc2ccccc2)CC(C)(C)OC3)cc1	.
S=C(N/N=C1\CSCc2ccccc21)Nc1cc(Cl)ccc1Cl	.
CCOC(=O)c1c(NC(=O)CSc2nnc(C)c(=O)[nH]2)sc2c1CCCC2	3.3
CCn1c(SC)nc2ccccc2c1=O	.
COC(=O)c1ccccc1N(Cc1ccc(Cl)c(Cl)c1)S(C)(=O)=O	.
CCOC(=O)c1cc2cc(Br)cc(Br)c2oc1=O	.
CCOC(=O)c1cnc(Sc2ncccc2[N+](=O)[O-])nc1N	.
CCOC(=O)c1cn[nH]c1NC(=S)NCc1ccccc1	.
OC(CN1CCN(Cc2ccc3c(c2)OCO3)CC1)Oc1ccc(C(F)(F)F)cc1 (configuration not stated)	.
CCCCn1c(CCC(=O)O)ccc1-c1ccc(C)cc1	.
O=C(Nc1cccc(C(F)(F)F)c1)Oc1ccc(F)cc1Cl	.
Clc1ccc(Sc2cn[nH]c2-c2ccc(Cl)cc2)cc1	.
N#CCCN(CN1C(=O)C(=O)c2cc(Br)ccc21)C1CCCCC1	.
COc1cccc(C2Oc3c(OC)cccc3C3CC(c4cc(OC)ccc4O)=NN32)c1 (configuration not stated)	.
CNC(=O)N(C1=NCC(C)S1)c1ccc(Cl)cc1 (configuration not stated)	.
O=C(CC1(O)C(=O)Nc2ccccc21)c1ccc2ccccc2c1 (configuration not stated)	4.4
SMILES	Dicer inh
N#Cc1c(-n2ncnc2-c2cccs2)sc2c1CCCCC2	.
Oc1ccccc1C1=NN2C(C1)c1ccccc1OC2c1ccccc1 (configuration not stated)	.
Nc1ccc2nc(-c3ccc(O)cc3)sc2c1	3.54
Cc1cc(C)nc(NS(=O)(=O)c2ccc(NS(=O)(=O)c3ccc(-c4cc(C(F)(F)F)n(C)n4)s3)cc2)n1	.
Cc1ccc2ncnc(NC3CCCCC3)c2c1	4.71
S=C(NNC(=S)NC1CC2CCC1C2)NC1CC2CCC1C2 (configuration not stated)	.
Cc1ccc(C(=O)CC2(O)C(=O)N(Cc3ccccc3)c3ccc(Cl)cc32)cc1 (configuration not stated)	.
Cc1nn2c(C(F)(F)F)cc(-c3ccc(Cl)cc3)nc2c1Cl	.
CN1C(=O)c2cccc3c(S(=O)(=O)NCC(=O)O)ccc1c23	3.1
Cc1ccc2oc3c(c(=O)c2c1)C(c1ccc(F)cc1)N(c1nccs1)C3=O (configuration not stated)	.
CCCCOc1cccc(C2c3c(oc4ccccc4c3=O)C(=O)N2c2nnc(C)s2)c1 (configuration not stated)	.
O=C(O)c1ccc(N2C(=O)C3C4c5ccccc5C(c5ccccc54)C3C2=O)cc1Cl (configuration not stated)	.
CCC/C(O)=C(/C=Nc1ccccc1C(=O)OC)C(=O)OCC	3.2
COc1cc(C(F)(F)F)cc(C(F)(F)F)c1C(=O)Nc1cc(C(F)(F)F)cc(C(F)(F)F)c1	.
CCOC(=O)c1c(NS(=O)(=O)c2cc(Cl)c(Cl)cc2Cl)nc(SC)n1-c1ccccc1OC	.
CCC12CN3CC(CC)(CN(C1)C3c1ccc(O)cc1O)C2=O (configuration not stated)	.
FC(F)(F)c1ccc(NCn2nnc3cc(Cl)ccc32)cc1	.
O=C(NC(=S)NCC1CC1)c1ccccc1	.
Cc1ccc2c(c1)-c1cc(C)nn1C(c1ccc(C(=O)O)cc1)N2 (configuration not stated)	.
Clc1ccc(-c2cn3ccc4ccccc4c3n2)cc1	.
C=CCn1c2ccccc2c2nnc(SCC(=O)Nc3c(C)n(C)n(-c4ccccc4)c3=O)nc21	.
COc1ccc(C2C(C#N)=C(C)NC3=C2C(=O)CC(c2ccc(Cl)cc2)C3)cc1OC (configuration not stated)	.
CC(CN(C)Cc1ccccc1)OC(=O)C1COc2ccccc2O1 (configuration not stated)	3.5
O=C(CC1(O)C(=O)Nc2ccc(Cl)cc21)c1ccc(Cl)cc1 (configuration not stated)	.
